# Source: the supplement of paper PMC3656093
# ± gives the standard deviation of the averaged measurements. Whole data set: some 1,900 compounds, median “CD40L-induced NF-kB luciferase activity, plate-corrected, relative to DMSO (0) and IKK inhibitor VII (-100) controls” near 0.032, cut for the lowest 2% near -26. For the sample, the lowest values were picked, then their nearest neighbours and some compounds at random.
# System: BL2-NFkB-Luc
# Assay: CD40L-induced NF-kB luciferase activity, plate-corrected, relative to DMSO (0) and IKK inhibitor VII (-100) controls (% normalized activity); higher = more NF-kB reporter activity (less inhibition)
# Conditions: 9.4 µM; stimulus: tCD40L 64 ng/ml; 4.5 h
# Experimental: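 BL2 B cells with a stable NF-kB response-element luciferase reporter (BL2-NFkB-Luc), 384-well. Cells were pre-incubated with compound at 9.4 uM for 1 h at 37 C, then stimulated with 64 ng/ml trimerized CD40L for 4.5 h; luciferase was read with Steady-Glo. Signal was normalised per plate in Genedata (median DMSO neutral control = 0, median IKK inhibitor VII at 50 uM = -100) with Assay Median plate-pattern correction; duplicate plates.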
row,SMILES,CD40L-induced NF-kB luciferase activity
1,C[C@@H]1O[C@@H](O[C@H]2C[C@@H](O)[C@]3(CO)[C@H]4[C@H](O)C[C@]5(C)[C@@H](C6=CC(=O)OC6)CC[C@]5(O)[C@@H]4CC[C@]3(O)C2)[C@H](O)[C@H](O)[C@H]1O,-78.94 ± 0.33
2,CCCC[N+]1(C)[C@@H]2CC(OC(=O)[C@H](CO)c3ccccc3)C[C@H]1[C@@H]1O[C@@H]12 (stereo partly drawn),-0.479 ± 2.2
3,CC[C@H]1CN2CCc3cc(OC)c(OC)cc3[C@@H]2C[C@@H]1C[C@H]1NCCc2cc(OC)c(OC)cc21,-93.93 ± 0.21
4,O=C1C(=O)c2ccccc2-c2ccccc21,-94.61 ± 0.41
5,CCCC(=O)OCC[N+](C)(C)C,-5.48 ± 4.7
6,CC(C)C[C@H](NC(=O)[C@@H]1CCCN1C(=O)[C@@H](N)Cc1ccc(O)cc1)C(=O)NCC(N)=O,-28.7 ± 4.1
7,CC(C)(C)NCC(O)c1cc(Cl)c(N)c(Cl)c1 (stereo not drawn),-3.51 ± 17
8,CN1[C@@H]2CC[C@H]1CC(OC(=O)C1C=Nc3ccccc31)C2 (stereo partly drawn),-2.21 ± 6.7
9,CN1C2CCC1CC(OC(=O)c1ccc(Cl)cc1)C2 (stereo not drawn),-2.24 ± 2.5
10,O=C1CSC2N1CCNC21CCCCC1 (stereo not drawn),-1.57 ± 5.5
11,CC12CC[C@H]3[C@@H](CCC4(O)C[C@H](O)CCC34C=NNC(=O)Cc3ccccc3)C1(O)CCC2C1=CC(=O)OC1 (stereo partly drawn),-1.26 ± 0.48
12,CCC1(c2ccccc2)C(=O)N(COC)C(=O)N(COC)C1=O,-30.1 ± 1.2
13,C[C@]12CCC(=O)C=C1CCC1C2CC[C@@]2(C)C1CC[C@@]2(O)CC#N (stereo partly drawn),-0.607 ± 3.7
14,CN(C)[C@@H]1C(=O)C(C(N)=O)C(=O)[C@@]2(O)C(=O)C3C(=O)c4c(O)cccc4[C@@](C)(O)[C@H]3[C@H](O)[C@@H]12 (stereo partly drawn),0.102 ± 0.97
15,C[C@@H]1O[C@@H](O[C@H]2C[C@@H](O)[C@]3(CO)[C@H]4[C@H](O)C[C@]5(C)[C@@H](C6COC(=O)C6)CC[C@]5(O)[C@@H]4CC[C@]3(O)C2)[C@H](O)[C@H](O)[C@H]1O (stereo partly drawn),2.54 ± 3.8
16,CC12CN3CC(C)(CN(C1)C3c1cccs1)C2O (stereo not drawn),-2.02 ± 2.9
17,CC(C)C[C@H]1C(=O)N2CCC[C@H]2[C@]2(O)O[C@](NC(=O)[C@@H]3C=C4c5cccc6[nH]c(Br)c(c56)CC4N(C)C3)(C(C)C)C(=O)N12 (stereo partly drawn),3.22 ± 1.5
18,COc1ccc(OCC(=O)N2c3ccc(C)cc3C3CN(C)CCC32)cc1 (stereo not drawn),0.261 ± 0.6
19,c1ccc2c3c([nH]c2c1)CNCC3,-0.0865 ± 4.1
20,CCN(CC)C(=O)N[C@H]1C[C@@H]2c3cccc4[nH]cc(c34)C[C@H]2N(C)C1,-15 ± 8.3
21,CN[C@H](C)[C@H](O)c1ccccc1,-2.12 ± 1.3
22,COc1ccc(CN2CC3CC(C2)c2cccc(=O)n2C3)cc1OC (stereo not drawn),-5.62 ± 3.4
23,COc1ccc(CCN2CCC(Nc3nc4ccccc4n3Cc3ccc(F)cc3)CC2)cc1,-4.18 ± 3.9
24,c1ccc2c(c1)[nH]c1cnccc12,-5 ± 7.4
25,COc1cc([C@@H]2c3cc4c(cc3[C@H](O)[C@H]3COC(=O)[C@H]23)OCO4)cc(OC)c1OC,-50.7 ± 3
26,O=C1C=Cc2ccccc2C1=O,4.88 ± 5.5
27,Cc1ccc2c(c1)C1CN(C)CCC1N2C(=O)Nc1cccc(Cl)c1 (stereo not drawn),-6.16 ± 2.1
28,C[C@H]1OC[C@@H](C[N+](C)(C)C)O1,-0.99 ± 1.9
